Compound activity (PubChem)
Hits are enriched below; roughly 8.8% of the tested compounds scored in any of these assays.
KB-3-1 tox = KB-3-1 parental cell cytotoxicity; KB-3-1 viability, CellTiter-Glo ATP luminescence, 72 h; Potency, µM (series often up to 46.1 µM), hits mostly cytotoxic; hit rate 1.4% among 400,000; note: potency is the fitted concentration of half-maximal effect; nearly all actives have a fitted effect of over 60% in size
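Multi-concentration cytotoxicity screen in KB-3-1 cells grown in DMEM lacking phenol red with 10% FBS. After 72 h at 37 °C with compound, ATP-dependent luminescence was recorded.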
HT1080 IDH1KD tx = toxicity to HT-1080 IDH1 knockdown cells (counter line) | AID 686971 | hit rate 2% among 360,000 | Potency, µM (series often up to 46.1 µM), for the others: at the top dose activity, negative = toxicity, actives largely listed as cytotoxic | HT-1080 IDH1 knockdown viability, ATP luminescence, 48 h;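 note: potency is the fitted concentration of half-maximal effect; 0% = DMSO wells and -100% = cell-free medium wells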
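Knockdown cells (IDH1KD HT-1080) received compounds 2 h after plating at 750 cells/well and were kept 48 h at 37 °C in 5% FBS RPMI. A CellTiter-Glo luminescence read gave % activity for curve fitting.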
HT1080-NT tox = kills 2HG-producing HT-1080-NT fibrosarcoma cells; AID 686970; hit rate 1.6% among 360,000; HT-1080-NT fibrosarcoma viability, CellTiter-Glo ATP luminescence, 48 h; Potency, µM (series often up to 46.1 µM), without a hit: at the top dose activity, negative = less viability, actives largely listed as cytotoxic;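 note: NT is the 2HG producing partner of a matched IDH1 knockdown line; potency is the fitted concentration of half-maximal effect; 0% = DMSO-treated cells and -100% = media-only wells without cells; nearly all actives have a fitted effect of over 55% in size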
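Toxicity toward the 2HG-producing NT line was scored as %Activity, normalised to DMSO and no-cell wells, from CellTiter-Glo luminescence after 48 hours' treatment.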
IL-1B inflam inh = inflammasome signaling inhibition, IL-1 beta readout. THP-1 LPS/ATP IL-1B secretion, AlphaLISA, 16 h; hits give low values. activity change, % at 57.5 µM. hit rate 4.7% among 360,000. AID 743279; in the data active = activity change below about -50%; inconclusive = mostly about -30% to -49%
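THP-1 cells pretreated 1 hr with compounds (up to 57.5 uM final), then stimulated with LPS (250 ng/mL final) plus ATP (1.25 mM final); secreted IL-1B measured by AlphaLISA after 16 hr, decreased signal indicating inhibition.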
KB-V1 MDR tox = KB-V1 MDR subline cytotoxicity. KB-V1 MDR cells viability, CellTiter-Glo, 72 h. Potency, µM (highest dose often 46.1 µM), actives largely listed as cytotoxic. hit rate 3.4% among 400,000; note: potency is the fitted concentration of half-maximal effect; nearly all actives have a fitted effect of over 60% in size
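Drug-selected KB-V1 cells, grown in DMEM lacking phenol red with 10% FBS, receive compound titrations; after three days at 37 degrees C, surviving cell ATP is quantified by CellTiter-Glo luminescence and responses normalized and curve-fitted.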
Numbers without * were called inactive; i = inactive; ? = inconclusive. Unless noted, calls come from the whole dose curve; as a rule, active = well fitted curve in the direction sought with a large enough effect; inconclusive = small, poorly fitted or top-dose-only effect, or another doubt; inactive = no such curve, though single readings can be large; an effect the other way counts as inactive or inconclusive. Unless noted, % is set by controls: 0 for no effect and ±100 for the full control effect.

SMILES | KB-3-1 tox | HT1080 IDH1KD tx | HT1080-NT tox | IL-1B inflam inh | KB-V1 MDR tox
C/C=C\C(=O)Nc1cccc(C2=NOC3(C2)C[C@H](C(N)=O)N(C(=O)Cc2ccc([N+](=O)[O-])cc2)C3)c1 (stereo not given in full) | i | -1% | 1% | -6 | i
COc1ccc(C2=NOC(C(=O)NC3CCCCC3)C2)cc1OC (stereo not given) | i | -22% | -1% | 11 | 16µM*
Cc1ccc(S(=O)(=O)N(C)C)cc1NC(=O)C(C)OC(=O)C1CCC1 (stereo not given) | i | 17% | 3% | 1 | ?
COCC1CCN(Cc2cn(-c3ccccc3F)nc2-c2cc(C)sc2C)CC1 | i | -10% | 0% | -5 | i
COc1cc(/C=C/C(=O)c2ccccc2O)cc(OC)c1OC | ? | ? | ? | -98* | i
CCNC(=S)NNc1ccccc1 | i | 6.5µM* | 8.2µM* | -95* | i
